Assay outcomes deposited in PubChem by National Center for Advancing Translational Sciences (NCATS).
A selection: hits, their analogues and other compounds. The true share with any hit is near 11%.
3T3 cytotox: Cytotoxic Profiling in NIH 3T3 Cell Line of Diverse Libraries Using Quantitative High-Throughput Screening. NIH 3T3 viability, CellTiter-Glo ATP luminescence, 48-72 h. Potency, µM (titrated, usually from 96.7 µM), inactives show at the top dose activity change, negative = cytotoxicity, most hits filed as inhibitors. 94,000 tested, 4.3% active; also: nearly all actives have a fitted effect of over 55% in size
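Viability of NIH 3T3 cells after 48 or 72 hr compound treatment at 37 °C was assessed by CellTiter-Glo, with luminescence imaged following a 10 min room-temperature step.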
FLuc inh: Firefly luciferase inhibition profiling of diverse chemical library using quantitative high-throughput screening; Luciferin 4-monooxygenase (Photinus pyralis), P08659; purified P. pyralis luciferase, luminescence, biochemical; Potency, µM (highest dose often 115 µM), most hits filed as inhibitors; 76,000 tested, 2.5% active; AID 1347043, 2019; also: nearly all actives have a fitted effect of over 65% in size
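Cell-free enzyme assay, 10nM P. pyralis luciferase, luciferin and ATP each at 10uM. Inhibition profiled over a 6-point titration, read as luminescence.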
HEK293 tox: Cytotoxic Profiling in HEK 293 Cell Line of Diverse Libraries Using Quantitative High-Throughput Screening | HEK 293 viability, ATP luminescence (CellTiter-Glo), 48-72 h | Potency, µM (series often up to 115 µM), for the others: top-dose activity change, negative = cytotoxicity, hits mostly inhibitors | 94,000 tested, 6.6% active | AID 1345083, 2018; also: nearly all actives have a fitted effect of over 60% in size
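Read-out: CellTiter-Glo ATP luminescence. Cells: HEK 293, 250 cells/well. Exposure: 48 or 72 hr, 37 degree Celsius.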
hNpr1 antagonist: Natriuretic polypeptide receptor (hNpr1) antagonism - Primary qHTS; Atrial natriuretic peptide receptor 1 (Homo sapiens), P16066; HEK293 hNpr1 GloSensor cGMP, ANP-stimulated luminescence; 76,000 tested, 1.6% active; Potency, µM (top dose mostly 46.3 µM), for inactives: top-dose activity change, negative = inhibition, hits mostly inhibitors; calls by dose curve; also: nearly all actives have a fitted effect of over 60% in size
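HEK293 cells stably expressing human Npr1 and cGMP GloSensor pGS-40F, loaded 2 h with 2% GloSensor reagent, given compound 30 min at room temperature. Luminescence read before and 20 min after 0.1 nM hNppA.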
The depositor's hits bear a star; [ ] = dose if it differs, or a comment. Unless noted, calls follow the shape of the dose curve; as a rule, active = well fitted curve in the direction sought with a large enough effect; inconclusive = small, poorly fitted or top-dose-only effect, or another doubt; inactive = no such curve, though single readings can be large; an effect the other way counts as inactive or inconclusive. % is scaled to controls: 0 for no effect and ±100 for the full control effect; potency is read from the fitted curve at half-maximal effect.

How did O=C1N(c2ccccn2)C[C@H]2CN(Cc3ccc(F)cc3)CCN12 do in these assays?
3T3 cytotox: -30%[138 µM]; FLuc inh: 25µM*; HEK293 tox: -26%[172 µM]; hNpr1 antagonist: -18%[70.6 µM]

What do the screens show for `COc1ccc(NC(=O)OC[C@H]2C[C@@H]3CCN2C[C@@H]3c2cc(C3CCCC3)nc(-c3ccncc3)n2)cc1`?
3T3 cytotox: inconclusive; FLuc inh: inactive; HEK293 tox: 14µM*; hNpr1 antagonist: inconclusive

Results for Cc1ncc2c(n1)C[C@@H]1CC[C@H]2N1S(=O)(=O)c1ccccc1C ?
3T3 cytotox: -14%; FLuc inh: inactive; HEK293 tox: -23%; hNpr1 antagonist: 3%

Results for CN1c2ncccc2CN(Cc2ccccn2)CC[C@H]1CO ?
3T3 cytotox: -13%[174 µM]; FLuc inh: inactive; HEK293 tox: inconclusive; hNpr1 antagonist: -1%[70.6 µM]

How did CN1CCN(C(=O)Cc2c[nH]c3ncc(-c4cccc(F)c4)cc23)CC1 do in these assays?
3T3 cytotox: inconclusive; FLuc inh: inactive; HEK293 tox: -18%[172 µM]; hNpr1 antagonist: 3%[70.6 µM]

What do the screens show for `O=C(Nc1ccccc1)Nc1ccc2n(c1=O)C[C@H]1C[C@@H]2CN(C(=O)c2cccs2)C1`?
3T3 cytotox: inconclusive; FLuc inh: 5.6µM*; HEK293 tox: inconclusive; hNpr1 antagonist: -1%[70.6 µM]

How did COc1cc2c(cc1Oc1cccc(N(C)C)c1)NC(=O)C21CCN(C(=O)CN2CCOCC2)CC1 do in these assays?
3T3 cytotox: -20%; FLuc inh: inactive; HEK293 tox: inconclusive; hNpr1 antagonist: -17%

How did COc1ncc(-c2cnc3[nH]cc(CC(=O)N4CCN(C)CC4)c3c2)cn1 do in these assays?
3T3 cytotox: inconclusive; FLuc inh: inactive; HEK293 tox: inactive; hNpr1 antagonist: -12%[70.6 µM]

How did O=C(Nc1ccccc1)[C@H]1CN2CCC1C[C@@H]2Cn1cc(CSc2ccccc2)nn1 (stereo partly drawn) do in these assays?
3T3 cytotox: 100µM*; FLuc inh: inactive; HEK293 tox: 100µM*; hNpr1 antagonist: 2%[70.6 µM]

What do the screens show for `O=C(NC[C@H]1C[C@@H]2CCN1C[C@@H]2CN1CCN(c2ccccc2)CC1)Nc1ccccc1`?
3T3 cytotox: inconclusive; FLuc inh: inactive; HEK293 tox: inconclusive; hNpr1 antagonist: 4%[70.6 µM]

Results for CN1CCN(C(=O)Cc2c[nH]c3ncc(-c4ccc(Cl)cc4)cc23)CC1 ?
3T3 cytotox: 28µM*; FLuc inh: 22µM*; HEK293 tox: 100µM*; hNpr1 antagonist: -15%[70.6 µM]

How did CCCNC(=O)OC[C@H]1C[C@@H]2CCN1C[C@@H]2c1cc(C(CC)CC)nc(-c2ccncc2)n1 do in these assays?
3T3 cytotox: 40µM*; FLuc inh: inactive; HEK293 tox: inconclusive; hNpr1 antagonist: inconclusive

What do the screens show for `COc1ccc(-c2cn(C[C@H]3C[C@@H]4CCN3C[C@@H]4C(=O)NC3CC3)nn2)cc1`?
3T3 cytotox: -3%[174 µM]; FLuc inh: inactive; HEK293 tox: inactive; hNpr1 antagonist: -8%[70.6 µM]

How did CN1CCN(C(=O)Cc2c[nH]c3ncc(-c4cccc(Cl)c4)cc23)CC1 do in these assays?
3T3 cytotox: 50µM*; FLuc inh: inactive; HEK293 tox: 89µM*; hNpr1 antagonist: -23%[70.6 µM]

How did CCN1CCCCC12Cc1ccccc1CN(C(=O)Cc1ccccc1)C2 (stereo not drawn) do in these assays?
3T3 cytotox: 3%; HEK293 tox: -12%

How did CSc1cccc(NC(=O)NC[C@H]2C[C@@H]3CCN2C[C@@H]3CN2CCN(c3ccccc3)CC2)c1 do in these assays?
3T3 cytotox: 20µM*; FLuc inh: inactive; HEK293 tox: 22µM*; hNpr1 antagonist: -2%

What do the screens show for `CC(C)CCN1CCC2(CNS(=O)(=O)c3cccnc3O2)C1` (stereo not drawn)?
3T3 cytotox: inactive; HEK293 tox: 1%

How did O=C(NC[C@H]1C[C@@H]2CCN1C[C@@H]2CN1CCC(Cc2ccccc2)CC1)Nc1ccccc1 do in these assays?
3T3 cytotox: inconclusive; FLuc inh: inactive; HEK293 tox: 32µM*; hNpr1 antagonist: -1%

What do the screens show for `Cc1nc(-c2cccs2)cc([C@H]2CN3CC[C@H]2C[C@@H]3COC(=O)Nc2cccc(C(F)(F)F)c2)n1`?
3T3 cytotox: inconclusive; FLuc inh: inactive; HEK293 tox: 11µM*; hNpr1 antagonist: inconclusive

What do the screens show for `C#C[C@H]1CN2CC[C@H]1C[C@@H]2CNC(=O)CC(C)(C)CC(=O)O`?
3T3 cytotox: 2%[174 µM]; FLuc inh: inactive; HEK293 tox: inconclusive; hNpr1 antagonist: 5%[70.6 µM]

What do the screens show for `CN1CCN(C(=O)Cc2c[nH]c3ncc(-c4ccc(F)c(Cl)c4)cc23)CC1`?
3T3 cytotox: 28µM*; FLuc inh: inactive; HEK293 tox: 79µM*; hNpr1 antagonist: -16%[70.6 µM]

How did CNCc1cn(C[C@H]2CC3CCN2C[C@@H]3C(=O)Nc2ccccc2)nn1 (stereo partly drawn) do in these assays?
3T3 cytotox: -1%[174 µM]; FLuc inh: inactive; HEK293 tox: -1%[172 µM]; hNpr1 antagonist: 3%[70.6 µM]

How did COc1cc2c(cc1Oc1ccccc1)NC(=O)C21CCN(C(=O)Cc2ccccc2)CC1 do in these assays?
3T3 cytotox: inconclusive; FLuc inh: inactive; HEK293 tox: 40µM*; hNpr1 antagonist: inconclusive

Results for COc1ccc(CC(=O)N2[C@H]3CC[C@@H]2c2cnc(-c4ccc(F)cc4)nc2C3)cc1OC ?
3T3 cytotox: -19%; FLuc inh: inactive; HEK293 tox: 79µM*; hNpr1 antagonist: -29%

What do the screens show for `C=CCN(C)C(=O)[C@H]1CN2CCC1C[C@@H]2Cn1cc(CO)nn1` (stereo partly drawn)?
3T3 cytotox: -34%[174 µM]; FLuc inh: inactive; HEK293 tox: inconclusive; hNpr1 antagonist: -1%[70.6 µM]

How did O=C(c1ccc2c(c1)OCO2)N1[C@H]2CC[C@@H]1c1cnc(-c3ccc(F)cc3)nc1C2 do in these assays?
3T3 cytotox: inconclusive; FLuc inh: inactive; HEK293 tox: 45µM*; hNpr1 antagonist: -11%

What do the screens show for `COc1cc2c(cc1Oc1ccccc1)NC(=O)C21CCN(C(=O)c2cccnc2)CC1`?
3T3 cytotox: inconclusive; FLuc inh: inactive; HEK293 tox: 56µM*; hNpr1 antagonist: -24%[70.6 µM]

Results for COc1ccc(NC(=O)NC[C@H]2C[C@@H]3CCN2C[C@@H]3c2cc(-c3ccccc3Br)nc(C)n2)cc1 ?
3T3 cytotox: inconclusive; FLuc inh: inactive; HEK293 tox: 79µM*; hNpr1 antagonist: -5%

How did C=C[C@H]1CN2CC[C@H]1C[C@@H]2CNCc1cccc(Cl)c1 do in these assays?
3T3 cytotox: inconclusive; FLuc inh: inactive; HEK293 tox: inconclusive; hNpr1 antagonist: -14%[70.6 µM]

Results for CN1CCN(C(=O)Cc2c[nH]c3ncc(-c4ccccc4F)cc23)CC1 ?
3T3 cytotox: inconclusive; FLuc inh: inconclusive; HEK293 tox: -9%[172 µM]; hNpr1 antagonist: 3%[70.6 µM]

How did CC(C)(C)c1ccc(-c2cn(C[C@H]3CC4CCN3C[C@@H]4C(=O)NC3CCCCC3)nn2)cc1 (stereo partly drawn) do in these assays?
3T3 cytotox: inconclusive; FLuc inh: inactive; HEK293 tox: 32µM*; hNpr1 antagonist: -1%
